# Results: ChEMBL document CHEMBL1961873, “Compounds: GSK PKIS; Assays: Nanosyn kinase panel” (2012)
# Where “and” joins values, the source holds several entries; their conditions need not be identical. Equal entries are not always repeated.
# Columns and labels:
# [1] = biological target: CDK3/Cyclin E (Homo sapiens) (UniProt P24864+Q00526); conditions: at 1 µM;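 further: each figure is a mean percent inhibition of the CDK3/cyclin E complex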
# [2] = biological target: Cyclin-dependent kinase 4 (Homo sapiens) (UniProt P11802); conditions: at 0.1 µM
# [3] = biological target: Cyclin-dependent kinase 4 (Homo sapiens) (UniProt P11802); conditions: at 1 µM
# [4] = biological target: Cyclin-dependent kinase 5 (Homo sapiens) (UniProt Q00535); conditions: at 0.1 µM
# [5] = biological target: Cyclin-dependent kinase 5 (Homo sapiens) (UniProt Q00535); conditions: at 1 µM
# [6] = biological target: Cyclin-dependent kinase 6 (Homo sapiens) (UniProt Q00534); conditions: at 0.1 µM
# [7] = biological target: Cyclin-dependent kinase 6 (Homo sapiens) (UniProt Q00534); conditions: at 1 µM
# [8] = biological target: Dual specificity protein kinase CLK2 (Homo sapiens) (UniProt P49760); conditions: at 0.1 µM
# [9] = biological target: Dual specificity protein kinase CLK2 (Homo sapiens) (UniProt P49760); conditions: at 1 µM
# [10] = biological target: Dual specificity protein kinase CLK3 (Homo sapiens) (UniProt P49761); conditions: at 0.1 µM
# Dual specificity protein kinase CLK3 (Homo sapiens), sequence (P49761 whole entry, looked up): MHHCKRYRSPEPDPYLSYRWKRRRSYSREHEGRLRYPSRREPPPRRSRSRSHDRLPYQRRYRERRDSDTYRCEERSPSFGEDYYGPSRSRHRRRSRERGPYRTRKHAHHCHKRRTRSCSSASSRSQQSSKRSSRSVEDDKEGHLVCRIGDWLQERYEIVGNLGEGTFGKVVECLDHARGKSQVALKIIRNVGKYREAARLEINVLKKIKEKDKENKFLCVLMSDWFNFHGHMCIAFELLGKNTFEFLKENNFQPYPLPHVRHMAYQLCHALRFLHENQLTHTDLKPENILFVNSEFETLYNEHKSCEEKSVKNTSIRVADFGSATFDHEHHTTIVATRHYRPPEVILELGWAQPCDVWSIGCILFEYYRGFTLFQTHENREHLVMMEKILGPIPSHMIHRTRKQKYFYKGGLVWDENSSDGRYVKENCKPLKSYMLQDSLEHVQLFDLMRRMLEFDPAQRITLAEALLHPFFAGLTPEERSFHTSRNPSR
# Cyclin-dependent kinase 5 (Homo sapiens), sequence (Q00535 whole entry, looked up): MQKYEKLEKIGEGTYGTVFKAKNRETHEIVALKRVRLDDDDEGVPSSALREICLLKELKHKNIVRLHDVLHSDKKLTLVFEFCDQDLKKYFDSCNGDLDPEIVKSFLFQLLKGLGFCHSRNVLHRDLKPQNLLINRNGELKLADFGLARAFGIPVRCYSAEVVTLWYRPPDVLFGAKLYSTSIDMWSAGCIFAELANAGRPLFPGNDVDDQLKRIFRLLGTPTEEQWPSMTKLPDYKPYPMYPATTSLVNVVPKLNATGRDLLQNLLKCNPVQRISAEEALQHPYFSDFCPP
# Cyclin-dependent kinase 4 (Homo sapiens), sequence (P11802 whole entry): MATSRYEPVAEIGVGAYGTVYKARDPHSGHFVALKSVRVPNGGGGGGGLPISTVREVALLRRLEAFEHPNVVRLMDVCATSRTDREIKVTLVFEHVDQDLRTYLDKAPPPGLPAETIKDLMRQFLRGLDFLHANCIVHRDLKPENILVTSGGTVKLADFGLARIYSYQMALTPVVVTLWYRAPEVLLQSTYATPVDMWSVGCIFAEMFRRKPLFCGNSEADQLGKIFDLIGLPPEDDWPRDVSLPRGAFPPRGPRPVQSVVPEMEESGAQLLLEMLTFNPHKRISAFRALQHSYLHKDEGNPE
# CDK3/Cyclin E (Homo sapiens), sequence (P24864 whole entry, looked up): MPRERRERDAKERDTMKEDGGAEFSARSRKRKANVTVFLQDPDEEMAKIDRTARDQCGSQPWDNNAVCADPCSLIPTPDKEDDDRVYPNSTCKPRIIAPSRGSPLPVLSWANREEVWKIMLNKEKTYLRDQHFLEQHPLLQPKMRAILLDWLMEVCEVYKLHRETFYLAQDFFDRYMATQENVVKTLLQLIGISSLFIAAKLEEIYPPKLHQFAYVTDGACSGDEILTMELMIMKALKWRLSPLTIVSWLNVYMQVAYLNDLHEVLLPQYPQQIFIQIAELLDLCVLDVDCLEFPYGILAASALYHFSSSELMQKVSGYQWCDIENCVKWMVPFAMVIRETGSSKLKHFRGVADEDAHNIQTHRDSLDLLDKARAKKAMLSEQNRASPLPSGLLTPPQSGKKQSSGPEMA
# CDK3/Cyclin E (Homo sapiens), sequence (Q00526 whole entry, looked up): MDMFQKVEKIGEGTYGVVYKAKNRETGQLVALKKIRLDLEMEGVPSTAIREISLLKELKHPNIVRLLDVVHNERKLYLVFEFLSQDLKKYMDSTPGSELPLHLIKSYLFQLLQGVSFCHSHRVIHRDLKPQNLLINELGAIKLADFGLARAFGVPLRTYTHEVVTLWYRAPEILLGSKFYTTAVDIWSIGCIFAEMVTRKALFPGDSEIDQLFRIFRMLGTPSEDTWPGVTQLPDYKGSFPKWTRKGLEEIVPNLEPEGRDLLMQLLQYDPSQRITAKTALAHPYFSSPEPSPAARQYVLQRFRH
# Cyclin-dependent kinase 6 (Homo sapiens), sequence (Q00534 whole entry): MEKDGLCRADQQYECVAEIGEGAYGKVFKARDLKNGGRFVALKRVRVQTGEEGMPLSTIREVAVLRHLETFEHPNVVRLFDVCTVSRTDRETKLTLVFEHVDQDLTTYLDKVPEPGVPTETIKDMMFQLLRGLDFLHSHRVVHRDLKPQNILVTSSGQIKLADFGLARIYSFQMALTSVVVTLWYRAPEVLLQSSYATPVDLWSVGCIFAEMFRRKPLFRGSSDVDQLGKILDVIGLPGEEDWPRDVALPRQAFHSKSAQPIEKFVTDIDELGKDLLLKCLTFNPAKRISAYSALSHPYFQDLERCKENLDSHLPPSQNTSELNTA
# Dual specificity protein kinase CLK2 (Homo sapiens), sequence (P49760 whole entry, looked up): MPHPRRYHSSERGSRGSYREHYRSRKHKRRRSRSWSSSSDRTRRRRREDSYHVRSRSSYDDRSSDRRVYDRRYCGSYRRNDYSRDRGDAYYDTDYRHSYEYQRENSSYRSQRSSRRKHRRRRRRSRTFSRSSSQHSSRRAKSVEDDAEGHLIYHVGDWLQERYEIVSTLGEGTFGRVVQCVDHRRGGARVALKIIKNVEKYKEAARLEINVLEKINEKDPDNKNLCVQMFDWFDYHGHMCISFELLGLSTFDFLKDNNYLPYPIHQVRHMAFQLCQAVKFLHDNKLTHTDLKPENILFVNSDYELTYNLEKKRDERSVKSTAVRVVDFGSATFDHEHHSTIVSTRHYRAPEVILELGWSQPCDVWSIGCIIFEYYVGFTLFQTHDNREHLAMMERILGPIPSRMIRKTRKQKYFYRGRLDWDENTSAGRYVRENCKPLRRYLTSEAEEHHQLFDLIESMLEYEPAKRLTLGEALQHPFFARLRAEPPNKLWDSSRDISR
Structure (SMILES),inhibition [1],inhibition [2],inhibition [3],inhibition [4],inhibition [5],inhibition [6],inhibition [7],inhibition [8],inhibition [9],inhibition [10]
COc1cc2c(cc1Nc1nc(Nc3cccc(F)c3C(N)=O)c3cc[nH]c3n1)N(C(=O)CN1CCN(C(C)C)CC1)CC2,-0.76%,1.15%,1.2%,0.64%,0.27%,-4.06%,-0.78%,6.86%,45.4%,0.88%
O=C(O[C@H]1CN[C@H](C#Cc2cc3ncnc(Nc4ccc5c(ccn5Cc5cc(F)ccc5F)c4)c3s2)C1)N1CCOCC1,-2.16%,2.17%,1.93%,1.09%,0.14%,-1.14%,1.5%,1.29%,0.52%,1.27%
NS(=O)(=O)c1ccc(N/N=C2\C(=O)Nc3cccc(CCc4ccncc4)c32)cc1,63.6%,14%,29.4%,19.4%,38.5%,36.6%,56.2%,0.9%,4.17%,0.97%
NC(=O)c1ccc2c(-c3ccnc(NCCCO)n3)c(-c3ccc(F)cc3)nn2c1,-1.28%,3.3%,4.76%,0.91%,0.98%,-6.31%,1.97%,2.88%,2.32%,0.97%
CS(=O)(=O)Nc1ccc(-c2ccc3c(NC(=O)C4CC4)n[nH]c3c2)cc1,6.25%,2.19%,6.78%,0.45%,1.18%,7.5%,36.3%,0.87%,3.05%,1.51%
Cc1c2ccc(N(C)c3ccnc(Nc4cccc(S(N)(=O)=O)c4)n3)cc2nn1C,2.13%,-3.55%,9.57%,-1.58%,0.35%,-1.51%,15.3%,1.61%,0.97%,-1.14%
Nc1nonc1-c1nc2cnccc2n1C1CC1,4.03% and 3.32%,1.99% and -2.13%,2.95% and -0.61%,3.26% and -1.62%,16.6% and 12.1%,0.11% and -4.39%,1.22% and -0.23%,0.67% and 3.19%,17% and 19%,1.8% and -2.05%
CS(=O)(=O)CCNCc1ccoc1-c1ccc2ncnc(Nc3ccc(OCc4ccccc4)cc3)c2c1,-1.1%,0.34%,2.91%,0.75%,1.14%,-0.43%,5.44%,0.36%,-2.93%,-0.17%
c1ccc(-c2n[nH]cc2-c2ccnc(-c3ccc(OCCn4ccnc4)cc3)c2)nc1,0.94%,1.86%,6.97%,1.11%,4.49%,1.43%,10%,0.61%,1.21%,3.95%
COc1ccc(-c2nn3ncccc3c2-c2ccnc(Nc3ccc(F)c(F)c3)n2)cc1,0.42%,0.25%,1.71%,0.48%,1.15%,5.13%,3.48%,-1.03%,0.41%,2.08%
CS(=O)(=O)Nc1ccc(-c2cc(-c3ccccc3)cc(C(N)=O)c2N)cc1,-1.91%,0.62%,1.63%,0.11%,0.2%,-0.52%,-0.55%,0.11%,2.34%,0.2%
NS(=O)(=O)c1cccc(N/C=C2\C(=O)Nc3ccccc32)c1,11.3%,5.5%,18.1%,2.87%,16.5%,2.67%,55.6%,2.13%,13.7%,1.92%
CN1CCN(Cc2ccc(-c3cc4ncnc(Nc5ccc(OCc6cccc(F)c6)c(Cl)c5)c4s3)o2)CC1,-0.88% and -0.53%,0.41% and 3.55%,4.82% and 8.07%,1.3% and 1.22%,2.71% and 2.36%,-3.55% and 3.09%,-1.42% and 9.4%,-0.35% and 2.37%,-0.11% and 1.21%,-0.14% and 1.15%
CCN1CCC(C(=O)Nc2n[nH]c3nnc(-c4cccc(F)c4F)cc23)CC1,16.7%,5.92%,36.6%,2.96%,14.1%,5.64%,28.9%,-0.21%,2.56%,1.25%
COc1cccc(Nc2nccc(-c3cnn4ncccc34)n2)c1,91.4%,56.5%,76.9%,59.3%,78%,49.5%,80.5%,93.9%,98.2%,23.2%
CN1CCC(n2cnc(-c3ccc(F)cc3)c2-c2ccnc(NCCO)n2)CC1,-0.43%,2.07%,2.04%,0.67%,0.7%,3.75%,2.73%,1.02%,2.41%,3.29%

Structure (SMILES),inhibition [1],inhibition [2],inhibition [3],inhibition [4],inhibition [5],inhibition [6],inhibition [7],inhibition [8],inhibition [9],inhibition [10]
Nc1ncnc2occ(-c3ccc(NC(=O)Nc4cc(C(F)(F)F)ccc4F)cc3)c12,26.3% and 17%,2.18% and -1.12%,7.72% and 1.95%,2.15% and 1.3%,10.4% and 4.77%,2.49% and -1.62%,6.94% and -0.12%,-0.16% and 0.05%,2.32% and 0.92%,-0.08% and 0.74%
Cc1ccc(-c2cc3c(NC(=O)C4CC4)ncnc3o2)cc1,-0.64%,3.36%,4.97%,1.87%,3.17%,1.55%,3.23%,-0.87%,6.08%,2.11%
CN(C)CCNC(=O)Nc1ccc(N(C)c2ccnc(Nc3ccc(CS(C)(=O)=O)cc3)n2)cc1,0.2%,3.81%,4.81%,0.85%,2.57%,0.28%,4.3%,0.9%,3.79%,2.16%
COc1cccc(-n2ncc3c(N/N=C/c4ccc(C(=O)NCCN(C)C)cc4)ncnc32)c1,50.1%,40.6%,71.4%,37.9%,74.3%,47.9%,81.5%,21.6%,73.7%,5.88%
COc1ccc(Nc2ncc(-c3ccccc3)o2)cc1OC,22.2%,5.15%,14%,11.1%,45.7%,-1.71%,23.4%,0.23%,5.9%,2%
CCn1c(-c2nonc2N)nc2cncc(C(=O)NCCNC)c21,0.12%,1.73%,3.94%,-0.65%,0.97%,-0.66%,1.38%,1.2%,10.5%,-2.71%
Cn1c(-c2nonc2N)nc2cnccc21,2.12%,1.95%,3.9%,1.09%,7.18%,-4.08%,1.64%,2.9%,10.3%,1%
CCS(=O)(=O)c1ccc(OC)c(Nc2ncc(-c3cccc(F)c3)o2)c1,-2.15%,2.69%,4.19%,0.21%,1.39%,3.05%,1.82%,13%,63.1%,2.49%
COc1cc(N2CCN(C(C)C)CC2)ccc1Nc1nc(Nc2cccc(F)c2C(=O)O)c2cc[nH]c2n1,-1.26%,2.63%,2.75%,1.71%,2.09%,5.01%,4.74%,5.61%,41%,3.73%
CS(=O)(=O)CCNCc1ccc(-c2ccc3ncnc(Nc4ccc(OCc5ccccc5)cc4)c3c2)o1,-0.81%,1.16%,2.98%,0.58%,2.07%,-1.55%,1.12%,0.03%,0.73%,0.41%
COc1ccc2ncn(-c3cc(O[C@H](C)c4ccccc4C(F)(F)F)c(C(N)=O)s3)c2c1,-1.57%,0.47%,2.89%,0.13%,1.21%,-4.17%,-1.08%,0.34%,5.08%,-0.05%
Nc1nccc(-c2c(-c3ccc(F)cc3)ncn2C2CCNCC2)n1,-1.14% and -1.16%,0.24% and -0.14%,0.89% and 0.97%,0.29% and 0.63%,1.43% and 1.29%,-5.67% and 1.15%,-4.19% and 1.96%,2.07% and 0.24%,11.9% and 2.02%,-0.13% and 1.41%
CCCNc1cccc(-n2ncc3c(N/N=C/c4ccncc4)ncnc32)c1,9.63%,0.2%,9.54%,1.35%,12.6%,3.25%,10.1%,3.08%,10.9%,0.61%
COc1c(C(N)=O)cc(-c2ccc(Cl)cc2)cc1-c1ccc(S(N)(=O)=O)cc1,-0.77%,3.98%,3.06%,0.65%,0.17%,-0.9%,-0.36%,3.22%,5.16%,0.71%
Cc1nnc(-c2cccc(-c3ccc(C(=O)NCC4CC4)cc3)c2)o1,-0.73%,1.46%,2.47%,0.47%,1.45%,2.21%,4.2%,1.61%,1.14%,2.84%
